Experimental data: PubChem BioAssay AID1508600 (Functional Genomics Laboratory (NCATS/FGL), 2020)
Among all 53,000 sequences or so, about 3,700 (7%) were called active. Shown is part of a subset that was picked to be rich in actives. Values without a mark were called inactive.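 How the source made its calls: active means gene knockdowns whose robust z-score for IL-1 alpha signal is at least 2 or at most -2, so actives lie on both sides; inactive means the rest.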

Test: Components of the Cytosolic LPS Sensing Pathway: Gene Identification via Genome-wide siRNA Screen;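 further: robust z of the log signal after scaling to non-targeting control siRNA wells of the plate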
Conditions: RAW264.7 macrophages, IL-1a HTRF, actives lie on both sides, screened at 100 nM (by protocol), cells primed 5 h with Pam3CSK4 first
How it was run: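 RAW264.7; siRNA 100 nM final, RNAiMAX, 48h 37 degrees C; Pam3CSK4 5 h; LipidA + TransIT-TKO 24 h; IL-1a HTRF; CellTiter-Glo viability; robust z vs negative-control median.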

Sequence	z-score
GGUAUUAUGAGACAGGAAGTT against Pax5	-1.61
GAACUUUUUUUCUGUGAACTT against Olfr175	-1.58
GGAAUAGGGAGGUAACCAGTT against Olfr1394	0.0525
GGAAAAGUGACGGUAUCUATT against Rpsa	-2.04 (active)
GGUAUGAUGAAAAUACACATT against Mmp1a	2.56 (active)
CCUUUACACCACUCUAUUUTT against Adgb	-0.795
GGUUUUGGCGGAUACUAAGTT against Plin3	-0.24
GCUAUUUAGUUAGUUGUGUTT against Acbd3	0.334
GCGGGCCAUAAAGAGACAUTT against Timm17a	-0.164
GGUGAAUUUGAUUGAUGAGTT against Ccnl2	-2.3 (active)
GGAGCUACACACAUAGGAATT against Clec2h	0.891
GGUGUAAUUGGGAAAAUUCTT against Inpp5f	-1.17
CGAGAAGAUAUUUAAAGAGTT against Myo10	-0.045
CCAAACGGAAGUAUCUUAUTT against Tmem128	0.246
CAGCGAUCCAAGUACCUGGTT against Mbp	0.568
GCCACGACACGAUGACAUATT against Plcxd1	0.918
CGAGGAGUGGUAUUUUUACTT against Slc34a1	0.0248
GGAGCAUUAUAUCAAUCCUTT against Zfp111	2.16 (active)
GCUUAUAAUGCCAUUACUUTT against Rad21	-0.548
GCGUGUACAAGGCUAUUCATT against Stk4	1.19
GGACAUAAAACUUUUCAGUTT against Foxf2	1.02
GGCCAUCAGUGUGGAAUGUTT against BC004004	-0.19

Sequence	z-score
GGUCAAAGUGUAACUUGUUTT against Rwdd4a	-0.0956
GCUACGAGCAGUUUUUAUUTT against Ptgs1	0.885
GGAGCAAGUAUUUACAUUGTT against Psmd10	1.55
GCGCACAACAGACUUCUAUTT against Epm2a	0.0628
GGAAUACCAUGUUACAAUUTT against Reln	0.816
GGAGGGAAUGAAAAGUCAATT against Stard7	2.09 (active)
GGAAAUCUUCAUGAUCAGUTT against Fam24b	-2.24 (active)
CCCAGGUGAUUCUGAUAUUTT against Rpl30	0.534
CCUUGUUACUAUACUACACTT against Ppp1r2	2.59 (active)
GGAGGAUAUUGGAACUGCCTT against Lrrc26	0.312
GGAAGAGGACAACCAGCUCTT against Cd82	0.59
GCCACACACCUUCUAUAAUTT against Ptprs	-0.62
CGAAUUCAUACCAAGAAAGTT against Myo3a	0.477
CCUUUGUAACUGGAAUUCUTT against Olfr197	1.74
GGUGCUAUUUACCAAACUCTT against Btg2	1.82
CCUUCAACCUUCGAGAUACTT against Kcnh2	-0.417
GCAGUCACCUUCAAAAAAATT against Zfp960	1.08
GGUAAAAUCACGCAGUAAATT against Ppp1r3a	-0.56
GCGAGAAAUUACCACCUUCTT against Klhl8	-0.516
GGGAACAGUAUCUGAUUCATT against Polg	2.35 (active)
GGAACAAAAACCAUUGUGATT against Gng7	-1.49
GGAGUUCUUGGUCUCUUUGTT against Fam214a	-0.124

Sequence	z-score
GGUGAAGACUUCCAGAAGGTT against Reg3a	-0.186
CGGGCUCUUGUAGAUUUCATT against Ccdc86	3.22 (active)
GGAACAGGCCGAGUUAGUATT against Olfr414	1.45
GGCCAGGAGAAGAAGAUACTT against Tet2	-0.261
UGGAAGCCUUAUGCCGUCUTT against Gpr31b	0.895
CGAUGUUUUCAUGAACGACTT against Tctex1d2	0.738
GGGCAUGGGAUUUAAUUCUTT against Dnajc11	1.54
GCAGUUGGCAGGCUAAAAATT against Mff	1.98
GGCAAAUGGAAACAGCCAUTT against Serpina1d	-1.56
GGGCAAAGACAGUAUUCAATT against B530045E10Rik	0.4
GGGUUUUAUCAGCUAAAAATT against Plppr4	2.29 (active)
GGACACAGGGUCUCUUACATT against Msrb2	-1.25
GCAUACGUGUUCAAUGGUGTT against Ppef2	-0.541
CCCUUCUCUGAGACAACACTT against Tcirg1	1.42
GGAAAUCCAUCGUUAUUCUTT against Abca8a	2.08 (active)
CCAUGUUUAUGGCACGCUGTT against Postn	0.536
GGAGUGUUGCCAGUUCCUATT against Tctn2	-0.434
GGUGGCCAAGAAUGUGAAUTT against Cxcl17	1.38
GCUUAAGUGUGAUACAGUGTT against Rars2	2.45 (active)
GCCUAACCAACAAUUCUACTT against Oas1b	1.61
GGUGAUGUUUUAUGGCAGGTT against Olfr1335	0.329
GGAGUUCAACUAGAUGUGGTT against Bcl2l13	-1.2

Sequence	z-score
GGAAGACCUUCAGAGAGAATT against Ell2	4.25 (active)
GGAAACAACAACAAAUACATT against C1ql3	1.52
GGUAAUGAAGGAACUGGAUTT against S100a1	0.0105
GGGACAUGGUCAUCACUAGTT against Clvs2	-1.71
GGAUCACCAGACCUUUUUCTT against St7l	-1.94
GCAGAAACGAUUGUACCAUTT against Ar	1.37
CCAGCGAUCUUCCCAUUCUTT against Ccr8	-0.844
GCUGCUUGCUGACCUCCUATT against Olfr522	0.358
GGAAGUAGCUUAUUGUUCUTT against Polr2b	-2.69 (active)
CCAACUGUUGGUGAUGAUGTT against Cpsf6	-2.05 (active)
GGAUGUCAGGACAAAACCATT against Olfr1335	-2.51 (active)
GCCGAUGUCAGUGGUUAAATT against Bmx	0.198
GGCAACCAUUAAAUGUUUATT against Trim59	-0.54
GCACGAAGGUCGUUAUUAUTT against Wls	-0.28
GCACCAAUACAUUUGGACCTT against Nabp1	1.74
GGUGGUUGAAGAAAUGGCUTT against Timm8a1	-0.364
GGAGGUGGUACAAUACACCTT against Gsg1	2.86 (active)
GCUGGACCUUCAUGUAAUATT against Pcsk1	-0.234
GGAUGAGAGGUAAAGUAACTT against Nptxr	0.802
GGAACCAGUAUCCUGACAUTT against Prop1	-0.592
GGGUAAGUAUUGAACUCAUTT against Slc10a1	1.06
GGGCGAAGAUACAAGUGACTT against Tnp2	-1.76

Sequence	z-score
GGCCCAGAACAGAAAACUCTT against Clec1a	-0.582
GGUCAGUAUCAGAAUGAUCTT against Rft1	-0.831
GGCUUUUCAGCAGGUUUAATT against Ube2g1	5.04 (active)
GGAUGAGUUUUUAAAGUCATT against Otop2	-0.883
GCCUUAAUGAGGGUUAUGCTT against Fbp1	-1.11
UCAUCGCAACCAUCCACAGTT against Olfr530	0.464
GGAUAACAGCAAGCUGGCGTT against Taldo1	-0.585
GGAGAUGAUUUCCUACUUCTT against Rasgrp2	3.47 (active)
GCUUCUUAUGAAAAGAUGCTT against Epc2	0.463
GGUUUUCAAAUGUCUAUCATT against Pithd1	2.37 (active)
GGAAGAUAUGAAGGGCUCATT against Mb	-2.18 (active)
GGACCAAGGAUGUUCGCUUTT against Cnr2	1.14
GGAUCUAAAGCUUGAACCUTT against Pheta1	1.24
CGGUGCGAUCUCUCAAAGUTT against Cryba4	2.97 (active)
GGAACAGUCGUGGUAAAGUTT against Gnl2	-0.767
CCCUGGUUGUUUGUAGAGUTT against Armt1	2.38 (active)
CCGAAAGGCUGGUACAUUCTT against Kin	-0.494
GGGAUUGCAUGGUUAAACUTT against Nfam1	-0.901
GGAGAAAGUGGACAGGGCUTT against Jph4	0.00563
GGAAUCGGUGGCCAUCAAUTT against Olfr771	0.458
